# Source: PubChem BioAssay
# Active and inactive are the calls of the source.
# Legend:
# [1] = system: Plasmodium falciparum Sir2 (PF13_0152, Sir2A); experiment: Plasmodium falciparum Sir2A binding compounds – biochemical, small-molecule microarray, 635 nm fluorescence, primary screen (AID 1098); conditions: fluorescence 635 nm, higher = more signal;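 note: score merges spot fluorescence intensity with its signal-to-noise ratio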
# [2] = probe aDKK1 binding to arrayed compounds – biochemical, biotinylated probe, 635/667 nm fluorescence, primary screen (AID 1099); conditions: small-molecule microarray, higher = more signal;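 note: score merges 667nm spot fluorescence with signal to noise across triplicate slides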
# [3] = probe aCHRDL2 binding to arrayed compounds – biochemical, biotinylated probe, 635/667 nm fluorescence, primary screen (AID 1100); conditions: small-molecule microarray, higher = more signal
# [4] = change in splice reporter luminescence, either direction, cell-based, HEK293, spliceosome inhibition project, primary screen (AID 1101); conditions: HEK293 splicing luciferase reporter, 24 h, higher = more signal, called active from +8 up or from −8 down;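 note: HEK293 cells carrying a splicing-competent luciferase reporter gene; test concentration not given here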
# [5] = target: Fibroblast growth factor 10 (Homo sapiens) (UniProt O15520); experiment: compounds binding fibroblast growth factor 10 – biochemical, small-molecule microarray, 635 nm fluorescence, primary screen (AID 1102); conditions: FGF10 binding, fluorescence 635 nm, higher = more signal
# Chain of Fibroblast growth factor 10 (Homo sapiens) (O15520 whole entry, looked up): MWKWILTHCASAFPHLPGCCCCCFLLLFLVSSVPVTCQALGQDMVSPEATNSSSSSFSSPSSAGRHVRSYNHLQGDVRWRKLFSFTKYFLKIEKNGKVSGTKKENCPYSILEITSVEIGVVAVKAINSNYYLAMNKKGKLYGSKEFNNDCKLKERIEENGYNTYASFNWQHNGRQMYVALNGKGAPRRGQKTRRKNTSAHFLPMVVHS
# [6] = system: glycogen synthase kinase-3 (GSK3A per assay name; protocol says GSK3B); experiment: compounds binding glycogen synthase kinase-3 – biochemical, small-molecule microarray, 635 nm fluorescence, GSK3A, primary screen (AID 1103); conditions: fluorescence 635 nm, higher = more signal; note: the record names both GSK3A and GSK3B
# [7] = target: Epidermal growth factor receptor (Homo sapiens) (UniProt P00533); experiment: compounds binding epidermal growth factor receptor – biochemical, small-molecule microarray, 635 nm fluorescence, primary screen (AID 1104); conditions: EGFR binding, higher = more signal;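 note: score merges 667 nm emission intensity with spot signal to noise over triplicate slides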
# Chain of Epidermal growth factor receptor (Homo sapiens) (P00533 whole entry, looked up): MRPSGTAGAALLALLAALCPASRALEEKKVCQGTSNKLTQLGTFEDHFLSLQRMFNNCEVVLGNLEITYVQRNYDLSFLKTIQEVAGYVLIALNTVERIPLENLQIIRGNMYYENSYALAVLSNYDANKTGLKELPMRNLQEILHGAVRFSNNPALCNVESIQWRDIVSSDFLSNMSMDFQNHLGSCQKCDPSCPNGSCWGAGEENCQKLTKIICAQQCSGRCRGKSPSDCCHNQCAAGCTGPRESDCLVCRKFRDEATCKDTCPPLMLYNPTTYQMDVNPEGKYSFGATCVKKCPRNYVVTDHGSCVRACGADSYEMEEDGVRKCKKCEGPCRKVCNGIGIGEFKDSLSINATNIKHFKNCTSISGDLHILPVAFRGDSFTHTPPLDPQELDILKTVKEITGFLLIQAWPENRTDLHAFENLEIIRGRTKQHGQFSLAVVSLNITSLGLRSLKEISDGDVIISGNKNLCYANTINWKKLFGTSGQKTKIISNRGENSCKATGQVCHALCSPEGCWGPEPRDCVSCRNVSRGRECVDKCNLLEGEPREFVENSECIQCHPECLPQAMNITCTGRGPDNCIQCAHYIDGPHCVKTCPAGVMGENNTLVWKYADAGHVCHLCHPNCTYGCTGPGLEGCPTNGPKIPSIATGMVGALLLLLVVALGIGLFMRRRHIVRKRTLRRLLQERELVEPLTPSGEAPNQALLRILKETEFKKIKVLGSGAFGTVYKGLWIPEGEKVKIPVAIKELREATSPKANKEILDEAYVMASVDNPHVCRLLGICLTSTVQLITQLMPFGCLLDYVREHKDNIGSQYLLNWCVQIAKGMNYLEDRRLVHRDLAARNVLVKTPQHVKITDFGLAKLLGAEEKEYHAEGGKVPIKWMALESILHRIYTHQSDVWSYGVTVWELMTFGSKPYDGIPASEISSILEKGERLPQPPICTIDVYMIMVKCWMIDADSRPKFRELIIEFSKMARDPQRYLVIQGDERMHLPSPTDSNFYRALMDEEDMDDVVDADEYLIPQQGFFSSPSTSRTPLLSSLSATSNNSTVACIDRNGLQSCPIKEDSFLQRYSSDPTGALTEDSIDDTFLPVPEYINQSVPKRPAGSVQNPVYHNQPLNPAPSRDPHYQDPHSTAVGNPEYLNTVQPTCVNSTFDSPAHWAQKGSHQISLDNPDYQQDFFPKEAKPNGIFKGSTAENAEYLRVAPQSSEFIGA
# [8] = target: Follistatin-related protein 3 (Homo sapiens) (UniProt O95633); experiment: compounds binding follistatin-related protein 3 – biochemical, small-molecule microarray, 635 nm fluorescence, primary screen (AID 1105); conditions: FSTL3 binding, higher = more signal;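 note: score merges emission near 667 nm and signal to noise per printed spot across three slides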
# Chain of Follistatin-related protein 3 (Homo sapiens) (O95633 whole entry, looked up): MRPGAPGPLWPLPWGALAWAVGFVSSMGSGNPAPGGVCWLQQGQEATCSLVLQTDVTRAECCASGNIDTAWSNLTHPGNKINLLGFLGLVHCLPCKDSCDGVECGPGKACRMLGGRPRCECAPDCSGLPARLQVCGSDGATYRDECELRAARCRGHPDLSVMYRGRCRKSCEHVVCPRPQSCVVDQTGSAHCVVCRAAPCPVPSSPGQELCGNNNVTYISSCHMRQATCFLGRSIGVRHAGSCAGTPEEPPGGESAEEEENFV
# [9] = target: Dickkopf-related protein 1 (Homo sapiens) (UniProt O94907); experiment: small molecules binding DKK1 protein – biochemical, small-molecule microarray, 635 nm fluorescence scan, primary screen (AID 1106); conditions: higher = more signal;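 note: score merges emission near 667 nm with signal to noise over three replicate slides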
# Chain of Dickkopf-related protein 1 (Homo sapiens) (O94907 whole entry, looked up): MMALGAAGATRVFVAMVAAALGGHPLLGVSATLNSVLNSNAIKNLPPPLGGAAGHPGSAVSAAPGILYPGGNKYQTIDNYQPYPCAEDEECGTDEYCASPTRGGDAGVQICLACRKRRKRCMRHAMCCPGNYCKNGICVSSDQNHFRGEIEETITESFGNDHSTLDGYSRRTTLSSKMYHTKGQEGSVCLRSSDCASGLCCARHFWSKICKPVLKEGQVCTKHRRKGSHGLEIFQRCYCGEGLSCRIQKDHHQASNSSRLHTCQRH
# [10] = system: Inhibin beta A chain (activin A); experiment: small molecules binding activin A – biochemical, small-molecule microarray, 635 nm fluorescence scan, primary screen (AID 1107); conditions: INHBA, higher = more signal;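 note: mouse activin A protein probed at 4.33 µg/mL on printed slides; score merges bound-protein fluorescence near 667 nm with spot signal-to-noise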
# [11] = system: Human papillomavirus type 1a protein E7 (residues 44-93); experiment: small molecules binding HPV E7 44-93 – biochemical, small-molecule microarray, residues 44-93, 635 nm fluorescence, primary screen (AID 1108); conditions: fluorescence 635 nm, higher = more signal;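 note: E7 fragment applied at 1 µg/mL in TBST for 1 h at 4 C; score combines spot fluorescence with its signal to noise ratio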
# [12] = hepatitis C replication reporter changes, two-sided – Huh7 cells, luciferase reporter, HCV replication inhibitor project, primary screen (AID 1109); conditions: Huh7 HCV replicon luciferase reporter, 48 h; higher = more signal;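 note: huh7 hepatoma cells harbouring a luciferase neomycin HCV replicon reporter; luciferase luminescence as measure of HCV replicon replication; test concentration not given here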
# [13] = target: Left-right determination factor 2 (Homo sapiens) (UniProt O00292); experiment: small molecules binding LEFTY2 protein – biochemical, small-molecule microarray, 635 nm fluorescence scan, primary screen (AID 1110); conditions: higher = more signal
# Chain of Left-right determination factor 2 (Homo sapiens) (O00292 whole entry, looked up): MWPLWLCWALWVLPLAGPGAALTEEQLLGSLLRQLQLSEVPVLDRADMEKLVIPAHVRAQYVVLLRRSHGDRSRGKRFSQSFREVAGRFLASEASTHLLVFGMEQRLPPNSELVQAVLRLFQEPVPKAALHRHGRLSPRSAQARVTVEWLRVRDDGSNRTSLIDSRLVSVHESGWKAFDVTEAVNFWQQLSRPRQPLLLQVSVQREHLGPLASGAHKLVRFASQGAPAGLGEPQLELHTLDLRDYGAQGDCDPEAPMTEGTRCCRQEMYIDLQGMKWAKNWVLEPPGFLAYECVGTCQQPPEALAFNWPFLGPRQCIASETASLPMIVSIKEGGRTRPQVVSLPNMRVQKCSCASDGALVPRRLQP
# [14] = target: Calmodulin-1 (Homo sapiens) (UniProt P0DP23); experiment: small molecules binding calmodulin-1 with EGTA – biochemical, small-molecule microarray, Cy5-labelled CALM1, profiling panel (AID 1111); conditions: Cy5-CALM1 binding fluorescence, higher = more signal;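 note: labelled calmodulin applied in Tris saline Tween buffer holding calcium plus EGTA and DTT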
# [15] = target: Calmodulin-1 (Homo sapiens) (UniProt P0DP23); experiment: small molecules binding Ca-loaded calmodulin-1 – biochemical, small-molecule microarray, Cy5-labelled CALM1, plus calcium, artefact control for SMM control-protein annotation, profiling panel (AID 1112); conditions: Cy5-CALM1 binding fluorescence, higher = more signal;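 note: score merges spot fluorescence with signal to noise from triplicate slides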
# [16] = probe aWnt5a binding to arrayed compounds – biochemical, biotinylated probe, 635/667 nm fluorescence, primary screen (AID 1113); conditions: small-molecule microarray, higher = more signal;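 note: score merges 667 nm fluorescence intensity with signal-to-noise per printed feature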
# [17] = probe aShh binding to arrayed compounds – biochemical, biotinylated probe, 635/667 nm fluorescence, primary screen (AID 1114); conditions: small-molecule microarray, higher = more signal;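 note: probe is biotin-labelled aShh protein from a stem cell growth factor screen; measures binding of labelled protein to compounds printed on the slide; score merges feature fluorescence at 667 nm with signal-to-noise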
# [18] = probe aNog binding to arrayed compounds – biochemical, biotinylated probe, 635/667 nm fluorescence, primary screen (AID 1115); conditions: small-molecule microarray, higher = more signal;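 note: probe is biotinylated aNog protein used at 0.15 µg/mL for 1 h at 4 C; z-score combines 667 nm fluorescence of each spot with its signal to noise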
# [19] = target: Torsin-1A-interacting protein 1 (Homo sapiens) (UniProt Q5JTV8); experiment: compound microarray binding of lysate hLAP1 – cell lysate, small-molecule microarray, COS7 lysate, 635/667 nm fluorescence, primary screen (AID 1116); conditions: 635 nm fluorescence, higher = more signal
# Chain of Torsin-1A-interacting protein 1 (Homo sapiens) (Q5JTV8 whole entry, looked up): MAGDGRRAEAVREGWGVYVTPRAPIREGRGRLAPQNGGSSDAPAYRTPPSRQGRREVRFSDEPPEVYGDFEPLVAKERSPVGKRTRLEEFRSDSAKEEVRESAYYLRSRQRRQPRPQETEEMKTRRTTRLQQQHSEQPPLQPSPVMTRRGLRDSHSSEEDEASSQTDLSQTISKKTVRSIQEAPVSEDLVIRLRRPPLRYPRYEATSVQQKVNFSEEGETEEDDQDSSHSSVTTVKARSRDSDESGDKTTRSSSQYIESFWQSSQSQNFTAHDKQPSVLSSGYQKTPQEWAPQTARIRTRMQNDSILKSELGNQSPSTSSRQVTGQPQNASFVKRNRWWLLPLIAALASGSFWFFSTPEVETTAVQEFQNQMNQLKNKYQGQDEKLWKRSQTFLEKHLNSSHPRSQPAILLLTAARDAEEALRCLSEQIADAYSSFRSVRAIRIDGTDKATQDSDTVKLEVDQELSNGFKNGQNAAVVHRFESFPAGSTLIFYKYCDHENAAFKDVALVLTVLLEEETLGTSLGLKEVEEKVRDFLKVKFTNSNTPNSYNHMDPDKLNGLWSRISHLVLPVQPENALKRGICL
# [20] = target: Alpha-bungarotoxin (Bungarus multicinctus) (UniProt P60615); experiment: compounds binding labelled alpha-BTX control protein – biochemical, small-molecule microarray, Alexa647 label, 635/667 nm fluorescence, artefact control for SMM control protein annotation, profiling panel (AID 1117); conditions: alpha-BTX-A647 binding fluorescence, higher = more signal
# Chain of Alpha-bungarotoxin (Bungarus multicinctus) (P60615 whole entry, looked up): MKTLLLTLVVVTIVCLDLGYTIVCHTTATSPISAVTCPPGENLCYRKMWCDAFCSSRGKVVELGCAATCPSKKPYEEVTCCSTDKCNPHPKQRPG
Structure (SMILES),composite z-score [1],composite z-score [2],composite z-score [3],z-score [4],composite z-score [5],composite z-score [6],composite z-score [7],composite z-score [8],composite z-score [9],composite z-score [10],composite z-score [11],z-score [12],composite z-score [13],composite z-score [14],composite z-score [15],composite z-score [16],composite z-score [17],composite z-score [18],composite z-score [19],composite z-score [20]
COc1ccc(NN2C(C(O)c3ccc([N+](=O)[O-])cc3)C=CC3C(=O)N(C4CCCCC4)C(=O)C32)cc1 (stereo not given),0.562,0.627,0.879,0.393 (inactive),0.355,0.909,-0.188,0.73,-0.281,0.921,1.35,0.376,-0.0693,1.04,0.212,-0.0758,0.368,0.797,0.55,0.799
CC(C)c1ccc(NN2C(C(O)C(c3ccccc3)c3ccccc3)C=CC3C(=O)N(c4ccccc4)C(=O)C32)cc1 (stereo not given),1.08,0.517,0.344,0.304 (inactive),1.31,1.26,0.438,1.06,0.238,0.203,1.42,-0.276,0.219,1.27,-0.147,0.0279,0.171,1.46,0.954,1.74
CCOC(=O)C[C@H]1[C@H](OC(=O)Cc2ccc3c(c2)OCO3)[C@@H](NC(=O)c2ccc(-c3ccccc3)cc2)c2cc(OCCCO)ccc2N1C(=O)Cc1ccc(OC)cc1,0.489,0.55,0.456,-2.01 (inactive),0.463,0.116,-0.0154,0.543,-0.0143,0.0884,0.911,-1.48,0.253,0.644,0.0039,0.0673,0.173,0.0804,0.521,-0.256
O=C1C2C=CC(C(O)C(c3ccccc3)c3ccccc3)N(n3cnnc3)C2C(=O)N1Cc1ccccc1 (stereo not given),0.55,-0.0184,0.571,0.00252 (inactive),1.25,1.07,-1.18,0.439,1.24,0.581,1.24,-0.832,-0.164,0.836,-0.34,0.07,0.184,0.976,1.57,0.652
C#CCN(CC=C(C)C)[C@H](CO)c1ccccc1,-0.383,-0.127,-0.209,-1.21 (inactive),-0.0443,0.81,0.372,0.0894,0.352,0.942,0.309,-0.817,0.185,-0.171,-0.438,0.0771,-0.279,-0.176,0.455,0.136
[N-]=[N+]=NCc1ccccc1[C@@H]1OC(c2ccc(OCCCO)cc2)=N[C@]1(Cc1ccccc1N=[N+]=[N-])C(=O)N1CCOCC1,0.814,1.22,1.35,0.783 (inactive),1.33,1.3,0.248,0.783,0.231,0.73,0.841,-1.56,0.404,1.97,0.995,0.334,0.686,2.35,1.44,1.82
[N-]=[N+]=NCc1ccccc1C[C@@]1(C(=O)NCC(O)CO)N=C(c2ccc(OCCCO)cc2)O[C@@H]1c1ccccc1N=[N+]=[N-] (stereo not given in full),0.991,1.03,1.38,0.561 (inactive),1.01,0.364,-0.0087,0.348,-0.504,1.2,1.39,-2.72,-0.124,2.21,1.02,0.149,0.156,2.11,2.18,0.842
CC(C)(C)OC(=O)CC[C@]1(C(=O)NCC(O)CO)COC(c2ccc(OCCCO)cc2)=N1 (stereo not given in full),0.304,0.747,0.788,0.646 (inactive),0.145,0.435,-0.172,-0.952,-1.01,0.173,1.31,-0.105,-0.455,1.5,0.834,-0.0512,0.275,0.592,1.7,1.88
C=C(CCCC)C(=O)CC[C@H](OC(=O)c1cccnc1)c1ccccc1OCCO,0.619,-0.322,0.154,-0.637 (inactive),0.704,-1.05,-0.0934,0.12,0.137,1.1,-0.935,-2.46,-0.154,-0.398,-0.95,-0.0758,-0.102,-0.136,-0.0529,-0.0583
COCCOC(=O)N1C(=O)[C@@]2(c3cc(C#CC4=CCCCC4)ccc31)[C@H](C(=O)N1CCc3cc(OC)c(OC)cc3C1)[C@H]1C(=O)O[C@H](c3ccccc3)[C@H](c3ccccc3)N1[C@@H]2c1ccc(OCCO)cc1,0.563,0.0129,-0.134,0.342 (inactive),1.3,1.3,0.649,1.03,0.8,0.706,1.07,-0.44,0.744,0.526,0.269,0.048,-0.428,0.575,0.929,1.07
